Source: PubChem BioAssay

target: E3 ubiquitin-protein ligase XIAP (Homo sapiens) (UniProt P98170); test: XIAP binders, primary screen, biophysical, small-molecule microarray, fluorescence 635 nm (AID 1181); conditions: small-molecule microarray binding, higher = more signal;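 note: score merges 667 nm emission and signal to noise over triplicate slides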
Sequence (P98170 whole entry, looked up): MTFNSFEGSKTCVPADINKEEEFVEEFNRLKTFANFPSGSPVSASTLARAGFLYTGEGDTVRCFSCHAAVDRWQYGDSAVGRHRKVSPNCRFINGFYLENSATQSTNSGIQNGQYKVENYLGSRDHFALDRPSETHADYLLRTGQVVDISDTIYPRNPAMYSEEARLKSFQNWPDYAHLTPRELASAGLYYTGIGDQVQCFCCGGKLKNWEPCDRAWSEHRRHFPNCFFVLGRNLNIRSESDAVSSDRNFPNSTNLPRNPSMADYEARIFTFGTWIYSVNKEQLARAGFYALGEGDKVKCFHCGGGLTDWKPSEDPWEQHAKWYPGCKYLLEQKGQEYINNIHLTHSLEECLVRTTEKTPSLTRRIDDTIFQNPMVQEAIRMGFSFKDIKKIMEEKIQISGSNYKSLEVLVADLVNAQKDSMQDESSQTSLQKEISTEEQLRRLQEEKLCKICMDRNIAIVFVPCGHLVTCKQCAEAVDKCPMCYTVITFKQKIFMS

Structure (SMILES) | composite z-score
O=C1OCCC=C[C@H]2OC34C=CCN(Cn5nnc6ccccc65)C(=O)[C@H]3N(CCCCCCO)C(=O)[C@@H]4C12 (stereo not given in full) | -0.302
O=C1C[C@@](C(=O)NCCN2CCOCC2)(c2ccc([N+](=O)[O-])cc2)[C@@H](c2ccc(CO)cc2I)N1C1CCCCC1 | 0.0223
NC(=O)N1C(=O)C2C(C1=O)C1C=C(CCCO)C2C(c2cccs2)N1Cc1cccc(OC(F)(F)F)c1 (stereo not given) | 0.195
C=C(/C(=C/C[C@H](OC(C)=O)c1ccccc1OCCO)c1cc(C(=O)OC)ccc1OC)C(C)C | 0.13
CCCC[C@@H](O)C1=C(COc2ccccc2)C[C@H]2C(=O)N(C)C(=O)[C@H]2[C@H]1CO | -0.127
O=C1NC(=O)C2C1C=CC(C(O)c1cccc3ccccc13)N2Nc1ccc(Cl)cc1Cl (stereo not given) | 0.351
COc1ccc(-c2cc3c(c(CCc4ccccc4)n2)[Si](C(C)C)(C(C)C)OC3)cn1 | 0.136
COC(=O)[C@@]1(Cc2ccc(F)cc2)[C@H]2c3cc(C(=O)N4CCCC4)n(CCc4ccc(O)c(O)c4)c3C[C@H]2CN1C(=O)c1ccccc1 | 0.32
CC1=C[C@@]2(CO)C(=O)[C@]3(CO3)[C@@H]1[C@H]1[C@]2(C)C=C(CO)C(=O)[C@]12CO2 | -0.227
O=C(NCC(F)(F)F)[C@@H]1c2ccccc2C(=O)N(Cc2ccc(OC(F)(F)F)cc2)[C@H]1c1ccc(CO)cc1 | 0.104
COC(=O)Cn1c(C(=O)N(C)C)cc2c1C[C@H]1CN(C(=O)c3ccccc3)[C@@](Cc3ccc(F)cc3)(C(=O)OC)[C@@H]21 | -0.13
COc1ccc([Si](C)(C)[C@H]2[C@H](CC(=O)N(CCO)Cc3ccccc3)O[C@@]3(C(=O)N(Cc4cccc(N5CCOC5=O)c4)c4ccccc43)[C@@H]2C)cc1 | -0.0562
COCCCNC(=O)[C@]1(CCS(=O)(=O)c2ccccc2)N=C(c2ccc(OCCCO)cc2)O[C@@H]1c1ccccc1CN=[N+]=[N-] | 0.481
[N-]=[N+]=Nc1ccccc1C[C@]1(C(N)=O)N=C(c2ccc(OCCCO)cc2)O[C@H]1c1ccccc1N=[N+]=[N-] | -0.248
C#CCN([C@@H](Cc1ccc(O)cc1)C(=O)OC)[C@@H](/C=C/C1CC1)[C@H](O)Cc1ccccc1 | 0.798
CN(C)c1ccc(C(O)C2C=CC3C(=O)N(c4ccccc4)C(=O)C3N2Nc2ccc([N+](=O)[O-])cc2)cc1 (stereo not given) | -0.359
NCCCCCCNC(=O)[C@@H]1C[C@@H]2C(=O)N[C@@H](CCCCN)C(=O)N2[C@@H]1c1cccc(OCCO)c1 | 2.72
CCOC(=O)C1=CC[C@@H](c2ccc(OCc3ccccc3)c(OC)c2)N(S(=O)(=O)c2ccc(C)cc2)[C@H]1c1ccc(SC)cc1 | 0.307

Structure (SMILES) | composite z-score
COC(=O)[C@@]1(Cc2ccccc2)[C@H]2c3cc(C(=O)N(C)C)n(Cc4c(CO)[nH]cc(C)c4=O)c3C[C@H]2CN1C(=O)c1ccccc1 | -0.0663
CN1C(=O)C2C=CC(C(O)COCc3ccccc3)N(N(c3ccccc3)c3ccccc3)C2C1=O (stereo not given) | 0.0537
CCC[C@@H]1C[C@@]1(CCC)[C@@H](NC(=O)OCc1ccccc1)c1ccc(-c2ccccc2)cc1 | -0.0669
COCCOC(=O)N1C(=O)[C@@]2(c3cc(C#CC4=CCCCC4)ccc31)[C@H](c1ccc(OCCO)cc1)N1[C@H](c3ccccc3)[C@H](c3ccccc3)OC(=O)[C@H]1[C@@H]2C(=O)NC[C@H](O)c1ccccc1 | -0.12
C=C(CCCC)/C(=C/C[C@@H](OC(=O)c1ccncc1)c1ccccc1OCCO)c1cnc2ccccc2c1 | -0.0599
CC1CC/C=C\[C@H]2OC34C=CCN(C(C)C)C(=O)[C@H]3N(CCCCCCO)C(=O)[C@@H]4C2C(=O)O1 (stereo not given in full) | 0.0914
O=C1C2C=CC(C(O)c3ccc(Br)cc3)N(Nc3ccccc3F)C2C(=O)N1c1ccccc1 (stereo not given) | 0.0933
COC(=O)[C@@]1(Cc2ccc(OC)cc2)[C@H]2c3cc(C(=O)N4CCCC4)n(Cc4cccc5ccccc45)c3C[C@H]2CN1C(=O)c1ccccc1 | 0.5
CCOC(=O)C1CCCCN1 (stereo not given) | -0.222
COc1ccc([Si](C)(C)[C@H]2[C@H](CCn3cc([C@H](O)c4ccccc4)nn3)O[C@@]3(C(=O)N(Cc4ccc(N5C(=O)c6cccc7cccc5c67)cc4)c4ccccc43)[C@@H]2C)cc1 | -0.031
[N-]=[N+]=NCc1ccccc1C[C@@]1(C(=O)N2CCOCC2)N=C(c2ccc(OCCCO)cc2)O[C@@H]1c1ccccc1 | 0.284
COC(=O)C(CC#Cc1ccc2c(c1)[C@]1(C(=O)N2)[C@H](C(=O)N2CCN(c3ncccn3)CC2)[C@H]2C(=O)O[C@H](c3ccccc3)[C@H](c3ccccc3)N2[C@@H]1c1ccc(OCCO)cc1)C(=O)OC | -0.039
[N-]=[N+]=Nc1ccccc1[C@@H]1OC(c2ccc(OCCCO)cc2)=N[C@]1(Cc1ccccc1)C(=O)NCC(O)CO (stereo not given in full) | 0.366
CCCC[C@@H]1C[C@H]1[C@@H](NC(=O)c1cccs1)c1ccc(C(F)(F)F)cc1 | 0.0408
COC(=O)[C@@]1(Cc2ccc(OC)cc2)[C@H]2c3cc(C(=O)N(C)C)n(CCO)c3C[C@H]2CN1C(=O)c1ccccc1 | 0.0223
CCOC(=O)C[C@H]1[C@H](OC(=O)Cc2ccc3c(c2)OCO3)[C@@H](NC(=O)CC(C)C)c2cc(OCCCO)ccc2N1C(=O)Cc1ccc(OC)cc1 | -0.0622
O=C1NC(=O)C2C1C=CC(C(O)c1ccco1)N2Nc1ccccn1 (stereo not given) | -0.0342
